From PubChem BioAssay AID463173 (ICCB-Longwood Screening Facility, Harvard Medical School, 2010) come the findings set out here.

The whole screen tested about 52,000 compounds, of which about 4,300 (8.3%) were called active. This excerpt belongs to a sample that is enriched for actives. Unmarked numbers belong to inactive results. Rule as the data show it: active = survival mostly below about 52% (no sharp cut-off); inactive = mostly above about 56%.

The assay relates to DeltatarO mutant. Nature of the assay: S. aureus survival, RN4220 and DeltatarO strains – OD600, teichoic acid synthesis inhibitors, primary screen (AID 463173). Conditions: S. aureus RN4220 wild type/DeltatarO growth, OD600, 18 h, stronger effect = lower value, screened at 18.75 µg/mL (by protocol).
Turning to `O=C(CN1C(=O)COc2ccc(S(=O)(=O)Nc3ccccc3)cc21)Nc1cccc(Cl)c1`, the survival was 96%. For the compound `COc1ccc(OCc2nc(-c3ccc(OC)c(OC)c3)no2)cc1`, the survival was 61%.

Turning to `CCC(CC)C(=O)OCc1cc(=O)n2nc(C3CCCCC3)sc2n1`, the survival is 88%. On to `COc1ccc(-c2noc(CCC(=O)Nc3ccc(C(F)(F)F)cc3)n2)cc1`, for which the survival was 86%. Turning to `CCn1c(=O)c(C(=O)Nc2cc(OC)c(OC)c(OC)c2)nc2ccccc21`, the survival is 89%. For `COc1ccc(C(=O)CC2(O)C(=O)N(CCc3ccccc3)c3ccc(Br)cc32)cc1OC` (stereo unspecified) the value was 53%; for `COc1ccc(N2CCN(CCCNC(=O)c3c(C)nn(-c4ccc(F)cc4)c3-n3cccc3)CC2)cc1`, 71%; for `O=C(NCc1ccco1)c1ccc2c(c1)N(Cc1ccccc1F)C(=O)c1ccccc1S2=O` (stereo unspecified), 90%.

Take `O=c1oc2c3c(ccc2c2ccccc12)OCN(Cc1ccccc1Cl)C3`: the survival is 68%. As for `CCOc1ccc(C(=O)/C=C/c2cn(CC(O)CN3CCCCCC3)c3ccccc23)cc1` (stereo unspecified), the survival was 1% (active). As for `CCOc1ccc(NC(=O)CCNS(=O)(=O)c2cccs2)cc1`, the survival is 51%. Then `Cc1ccc(-c2cnc(NCc3ccc(C(F)(F)F)cc3)n2C)cc1`, with -5% (active). Consider `Cc1ccc(/C=C/c2nc3ccccc3[nH]2)cc1`, for which the survival is 67%. For `Cc1ccc(NC(=O)CCS(=O)(=O)c2ccc3nc(C)sc3c2)cc1` the value was 34% (active). For the compound `Cc1sc(-n2cccc2)c(C(C)NC(=O)Nc2cccc(C(F)(F)F)c2)c1C` (stereo unspecified), the survival was 23% (active).

`CCOc1ccc(NC(=O)CC2C(=O)N(c3ccccc3)C(=O)N2Cc2cccc(OC)c2)cc1` (stereo unspecified): the survival was 102%. Regarding `COc1ccc(C(=O)Nc2ccccc2C(=O)NC(C(=O)O)C(C)C)cc1` (stereo unspecified), the survival was 84%. Take `Cc1ccc(NC(=O)Cc2coc3c(C)c(C)ccc23)c(C)c1`: the survival was 96%.

On to `CCCOc1ccc(/C=C/C(=O)Nc2sc3c(c2C(=O)OCC)CCC(C)C3)cc1OC` (stereo unspecified), for which the survival is 51%. As to `COc1cccc(C(C(=O)NCC2CCCO2)N(CC2CCCO2)C(=O)CC2C(=O)c3ccccc3S2(=O)=O)c1` (stereo unspecified), the survival was 90%. For `Cc1cc(C)n(-c2nc3ccccc3nc2Nc2cccc(C(F)(F)F)c2)n1` the value was 75%; for `Cc1cc(C)cc(NC(=O)CCCn2c(=O)c3cccn3c3ccccc32)c1`, 59%; for `Cc1ccc(NC(=O)CSc2nc(=O)n(Cc3ccncc3)c3c2CCC3)cc1Cl`, 80%. For `COC(=O)c1ccc2nc(C)cc(Nc3ccc(O)cc3)c2c1` the value was 186%; for `Cc1ccc(C)c(NC(=O)Cn2c(=O)n(CCC(C)C)c(=O)c3cccnc32)c1`, 76%. As for `COc1cc(NC(=O)CC2C(=O)N(c3cccc(C)c3)C(=O)N2Cc2ccco2)cc(OC)c1` (stereo unspecified), the survival is 101%.

As to `Cc1ccccc1OCCn1c(CCNC(=O)C(C)(C)C)nc2ccccc21`, the survival was 82%. With `CCS(=O)(=O)N1CCc2cc(C(=O)N3CCN(c4ccc(OC)cc4)CC3)ccc21`, the survival was 40% (active). Consider `O=C1CCCc2cc(S(=O)(=O)NCC3CCC(C(=O)Nc4ccccc4F)CC3)ccc2N1` (stereo unspecified), for which the survival is 93%. Turning to `COc1cc2ccccc2cc1C(=O)Nc1ccc(Cl)c(-c2nc3ccccc3o2)c1`, the survival was 40% (active). Consider `CCC(C)NC(=O)c1ccccc1NC(=O)CN1C(=O)c2cccc3cccc1c23` (stereo unspecified), for which the survival was 50%.

For `Cc1ccccc1-c1nc(CNC(=O)Nc2ccccc2)c(C)o1`, the survival was 89%.

For the compound `Cc1ccc(S(=O)(=O)c2nc(-c3cccs3)oc2SCc2ccc(F)cc2)cc1`, the survival was 62%. As to `COc1ccc(CNC(=O)c2cc(-c3ccc(OC)cc3)on2)cc1`, the survival was 210%. With `CCOCCc1nn2c(=O)cc(COC(=O)Cc3ccccc3)nc2s1`, the survival is 17% (active). For `CCc1cccc(-n2c(C)nc3c(cnn3-c3ccc(C)c(C)c3)c2=O)c1` the value was -1% (active). For `C#CCn1c(C2CC(=O)N(c3ccc(OC)cc3)C2)nc2ccccc21` (stereo unspecified) the value was 78%; for `CCc1ccccc1NC(=O)N1CCN(C(=O)c2nsc3ccccc23)CC1`, 17% (active).

`Cc1nc2ccccc2n1CC(O)COc1ccc(C(=O)O)cc1` (stereo unspecified): the survival is 46% (active). For `COc1cc(-c2ccno2)ccc1S(=O)(=O)N1CCN(c2cccc(Cl)c2)CC1` the value was -1% (active); for `COC(=O)C1C(=O)C2=C(CC1C)Nc1ccccc1NC2c1ccc(N(C)C)cc1` (stereo unspecified), 79%; for `Cc1ccc(Cn2nnc3c(=O)[nH]c(C4CCN(S(=O)(=O)/C=C/c5ccccc5)CC4)nc32)cc1`, 89%.

Turning to `Cn1nnnc1SCCCNCc1cccc(OCc2ccccc2)c1`, the survival is 85%. Then `CC(=O)c1ccc(NC(=O)C2CCN(S(=O)(=O)c3ccc4[nH]c5c(c4c3)CCCCC5)CC2)cc1`, with 94%; and `Cc1cc(C)cc(N2CCn3c2nc2c3c(=O)n(CCc3ccccc3)c(=O)n2C)c1`, with 89%; and `Cc1ccc(NC(=O)CC2Nc3cccc4cccc(c34)NC2=O)cc1` (stereo unspecified), with 61%.

Turning to `Cc1ccc2nc(N3CCN(c4cccc(Cl)c4)CC3)c(-n3nc(C)cc3C)nc2c1`, the survival was 0% (active). For `COc1ccc(S(=O)(=O)N(CC(=O)Nc2cc(C)cc(C)c2)c2ccc(Cl)cc2)cc1` the value was 77%.

For `CCOc1ccc(C2c3c(oc4ccc(C)cc4c3=O)C(=O)N2c2nc(C)c(C)s2)cc1OC` (stereo unspecified), the survival was 170%. Regarding `CCOc1ccc(NC(=O)C2CCCN(S(=O)(=O)c3ccc(Br)s3)C2)cc1` (stereo unspecified), the survival is 101%. As for `CCOc1ccc(NC(=O)C(=O)NCCc2csc(-c3ccc(F)cc3)n2)cc1`, the survival is 82%. On to `CCOc1ccccc1NC(=O)Cn1c(=O)n(-c2ccc(Cl)cc2)c(=O)c2oc3ccccc3c21`, for which the survival is 69%. For `Cn1c(SCC(=O)N2CCOCC2)ncc(C(=O)Nc2ccc(F)cc2)c1=O`, the survival is 87%.

For `Cc1cccc(NC(=O)C(=O)NCCc2sc(-c3ccccc3)nc2C)c1C`, the survival was 79%. With `CC(=O)N(Cc1ccccc1)Cc1cc2cc(C)ccc2n2nnnc12`, the survival was 77%. For `Cc1ccc2nc(Cl)c3cc(C(=O)N(C)C4CCCCC4)sc3c2c1` the value was 46%; for `CCOC(=O)C1CCCN(C(=O)Cn2ncc3c([nH]c4ccccc43)c2=O)C1` (stereo unspecified), 83%.

`COc1ccc(NC(=O)c2cc(C)nc3c2c(C)nn3-c2ccc(C)cc2)cc1OC`: the survival was 94%. Take `CCc1ccc(CN(Cc2ccco2)C(=O)c2ccc(C)cc2)cc1`: the survival was 41% (active). Then `COc1ccc(-c2nn3c(-c4ccccc4C)nnc3c3ccccc23)cc1`, with 2% (active); and `CCC(=O)N1CCc2cc(S(=O)(=O)CCC(=O)N3CCN(c4cccc(C)c4C)CC3)ccc21`, with 98%; and `O=C(c1ccc2c(c1)OCCO2)N(Cc1cccnc1)c1nc2c(F)cc(F)cc2s1`, with 88%.

As for `O=C(c1ccccc1)N1c2nc(-c3ccco3)nn2C2(CCCCC2)[C@@H]2CCCC[C@@H]21`, the survival was 62%. Take `O=C(c1cccs1)c1cn(CCOc2ccc(Cl)cc2)c2ccccc12`: the survival was 156%. On to `Cn1c(C(=O)NCc2ccccc2F)cc2oc3ccccc3c21`, for which the survival is 55%.

On to `COc1ccc(Cl)cc1NC(=O)COC(=O)CC(C)(C)CC1=NS(=O)(=O)c2ccccc2N1`, for which the survival is 70%. Then `CC(=O)Nc1ccc(NC(=O)CCc2c(C)nc3c(c(C)nn3-c3ccc(C)cc3)c2C)cc1`, with 114%; and `Cc1ccc(-c2nc3ccccc3[nH]2)cc1NC(=O)COc1ccccc1[N+](=O)[O-]`, with 60%; and `COc1ccc(-c2noc(CSc3nc4ccccc4[nH]3)n2)cc1OC`, with 62%. `CCCn1cnc2cc(NCc3ccc(OC)cc3OC)ccc21`: the survival was 64%.

`Cc1cc2nc(-c3cccc(NC(=O)COc4ccc(C(C)C)cc4)c3)oc2cc1C`: the survival is 50%.

For `COc1ccc(-n2ncc(C(=O)NCc3ccco3)c2C2CCN(C(=O)OC(C)(C)C)CC2)cc1`, the survival is 83%. Then `Cc1cccc(N2CCN(C(=O)CCn3c(=O)c4cccn4c4cccnc43)CC2)c1C`, with 59%. Then `CC(C)c1ccc(CN(Cc2ccco2)c2cnc(S(C)(=O)=O)nc2C(=O)Nc2ccc(F)cc2)cc1`, with 49%; and `O=C(CSc1nc2c([nH]c3ccccc32)c(=O)n1-c1ccccc1)c1ccccc1`, with 77%; and `CCOc1cc(NC(=S)NCCCN2CCOCC2)c(OCC)cc1NC(=O)C1CC1`, with 94%. Then `CCCCN(CC)C(=O)Cn1c(=O)n(-c2ccc(OCC)cc2)c(=O)c2c3c(sc21)CCCC3`, with 89% (active). Turning to `Cc1nn(-c2nc(-c3ccc(F)cc3)cc(C(F)(F)F)n2)c(C)c1Cl`, the survival was 5% (active). As for `CCOc1ccc(-c2cccc(NS(=O)(=O)c3ccc(F)cc3F)c2)nn1`, the survival is 77%. `COCCOC(=O)C1=C(C)N=C2SCCC(=O)N2C1c1ccc(OCc2ccccc2)c(OC)c1` (stereo unspecified): the survival is 58%.

As to `O=c1c2ccccc2n(Cc2cccc(Cl)c2)c(=O)n1Cc1ccccc1`, the survival is 124%.

In the case of `Cc1ccc(CNC(=O)CCCN2C(=O)CCn3nc(-c4cn(C)c5ccccc45)cc32)cc1`, the survival was 87%. On to `CN1CCN(C(=O)C(=O)Nc2c3c(nn2-c2ccc(Cl)cc2)CSC3)CC1`, for which the survival is 72%. For `CCOc1ccc(-c2cc(C(=O)NCc3ccc(OC)cc3)c3c(-c4ccc(F)cc4)[nH]nc3n2)cc1`, the survival was 77%. On to `COc1cccc(Cn2c(=O)n(Cc3ccccc3)c(=O)c3c2c2cc(OC)ccc2n3C)c1`, for which the survival is 64%. On to `CCOC(=O)C1=C(C)NC(=O)NC1C1CC=CCC1` (stereo unspecified), for which the survival was 111%. As to `CCOC(=O)c1c(C)oc2nc(C)nc(NCC3CCN(Cc4ccc(F)cc4)CC3)c12`, the survival is 102%. As for `COc1cccc(N2CC(NC(=O)CCCc3ccccc3)CC2=O)c1` (stereo unspecified), the survival is 69%.

As for `O=C(Nc1cc(Cl)ccc1O)c1nc2ncccn2n1`, the survival is 74%.

Regarding `COc1cc(NC(=O)c2sc3nc4n(c(=O)c3c2C)CCCCC4)cc(OC)c1OC`, the survival is 42% (active). For `COc1ccccc1CNC(=O)c1ccc2c(c1)CCN2S(=O)(=O)c1ccc(Cl)cc1` the value was 82%.
